High-throughput results deposited in PubChem by several laboratories.
E coli growth-1: blocks Escherichia coli growth. OD600, 23 h; stronger effect = lower value. OD600 absorbance (test concentration not listed). 330,000 tested, 0.21% active. AID 1053175;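 active = OD600 absorbance below the run mean of sample wells minus 3.6 SD, in any replicate, cut at about 0.56 in these data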
E coli growth-2: reduces bacterial viability in AddAB counter-screen; E. coli V3065 growth, OD600 absorbance, 18 h; AID 449728; 330,000 tested, 0.27% active; inhibition, % at 11.9 µM;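 active = inhibition above the campaign's mean inhibition across all tested compounds plus 3 SD, cut at about 9.9% in these data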;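 note: uninfected addAB+ strain grown without phage in ampicillin broth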
AddAB inh: less growth of phage-infected E. coli with AddAB; E. coli expressing H. pylori AddAB, absorbance growth; inhibition, % at 11.9 µM; 330,000 tested, 0.29% active; AID 435030; in the data active = inhibition above about 12%
Tat transport: blocks Tat-dependent protein export in E. coli | E. coli MC4100 TorA-mCherry Tat export, fluorescence | inhibition, % at 10 µM | 340,000 tested, 0.036% active | AID 488895;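 active = mean replicate inhibition at least 50% and at least half of replicates individually reaching 50%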;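 note: exported cargo escapes ClpAP degradation while cytoplasmic cargo is degraded and loses fluorescence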
phage Ecoli inh: E. coli growth loss with phage present. growth absorbance. 360,000 tested, 0.26% active. inhibition, % at 11.9 µM; in the data active = inhibition above about 11%
Numbers stand for hits; i = inactive; nt = no result given. An excerpt weighted towards active compounds, which were near 0.5% of everything screened.

SMILES | E coli growth-1 | E coli growth-2 | AddAB inh | Tat transport | phage Ecoli inh
CNCC(CC1CCCCC1)NCC(Cc1ccccc1)NCCC12CC3CC(CC(C3)C1)C2 (stereo unspecified) | 0.06 | nt | nt | nt | nt
COc1ccc(NC(=O)NNC(=O)c2ccc3ccccc3c2O)c(OC)c1 | i | i | i | i | 12
Cc1[nH]cnc1C(=O)NN=Cc1ccc([N+](=O)[O-])s1 | 0.41 | nt | nt | nt | nt
Oc1c(Cl)cc(Cl)cc1CNc1nc2ccccc2[nH]1 | 0.42 | i | i | i | i
Oc1ccc(CN2CCC(Cc3ccccc3)CC2)c2cccnc12 | 0.46 | nt | nt | nt | i
Cc1nn(-c2ccccc2)c(Cl)c1C=NNC(=O)c1nn(C)cc1[N+](=O)[O-] | i | nt | nt | nt | nt
Cc1noc(C)c1NC(=O)N(C)CC1Oc2c(NS(=O)(=O)c3cccs3)cccc2C(=O)N(C(C)CO)CC1C (stereo unspecified) | i | nt | nt | nt | nt
O=C1C2C3C=CC(C4CC34)C2C(=O)N1/N=C/c1ccc([N+](=O)[O-])o1 (stereo unspecified) | nt | i | i | i | i
CCN1/C(=C/C=C/C=C/c2sc3ccccc3[n+]2CC)Sc2ccccc21 | nt | 20 | 23 | nt | nt
CN(C)c1ccc(/C=C/c2ccc3c4ccccc4ccc3[n+]2-c2ccccc2)cc1 | 0.24 | nt | nt | i | 17
O=c1c2ccccc2nc(/C=C/c2ccc([N+](=O)[O-])cc2)n1CCCO | i | i | i | i | i
Oc1ccc(CN2CCc3ccccc3C2)c2cccnc12 | 0.47 | i | i | i | i
CC(C)(C)OC(=O)NCCCCC(NC(=O)c1[nH]cnc1C(=O)NC(Cc1ccccc1)C(=O)OCc1ccccc1)C(=O)OC(C)(C)C (stereo unspecified) | i | nt | nt | nt | nt
CCCC(=O)NC(c1ccc(N(C)C)cc1)c1c(O)ccc2ccccc12 (stereo unspecified) | i | i | i | i | i
CN(Cc1nc(Cc2ccccc2F)no1)CC1(N2CCOCC2)CCCCC1 | i | i | i | i | i
Cc1c(-n2cc(C(=O)O)c(=O)c3cc(F)c(N4CCCC4)c(F)c32)c(=O)n(-c2ccccc2)n1C | i | i | i | i | i
COc1ccc(C(=NNc2ccccc2C(=O)O)c2ccccc2)cc1 | i | nt | nt | nt | nt
CCCCCCCCCCCCCCCC(=O)OC(CC(=O)O)C[N+](C)(C)C (stereo unspecified) | i | i | i | 54 | i
Cc1ccc2nc(SCC(=O)Nc3ccc4c(c3)OCCO4)[nH]c2c1 | i | i | i | i | i
CCN1/C(=C/c2ccc3ccccc3[n+]2CC)C=Cc2ccccc21 | nt | 11.0 | i | i | 12.2
CC(=NNc1nc(C)cc(C)n1)c1ccc(C)o1 | i | nt | nt | nt | nt
NC(=O)NN=Cc1sc(=O)n(-c2ccccc2)c1Cl | i | nt | nt | nt | nt
CCN1C(=Cc2ccc3ccccc3[n+]2CC)C=Cc2ccccc21 | 0.493 | nt | nt | nt | nt
CCC(C)C(N)C1=NC(C(=O)N[C@@H](CC(C)C)C(=O)N[C@H](CCC(=O)[O-])C(=O)N[C@H](C(=O)N[C@H]2CCCCNC(=O)[C@H](CC(N)=O)NC(=O)[C@@H](CC(=O)[O-])NC(=O)[C@H](Cc3cnc[nH]3)NC(=O)[C@@H](Cc3ccccc3)NC(=O)[C@H]([C@@H](C)CC)NC(=O)[C@@H](CCCN)NC2=O)[C@@H](C)CC)CS1.[Zn+2] (stereo partly specified) | nt | nt | nt | 54.3 | nt
O=[N+]([O-])c1ccc(C(O)C(CO)NC(=S)Nc2ccccc2)cc1 (stereo unspecified) | i | i | i | i | i
SMILES | E coli growth-1 | E coli growth-2 | AddAB inh | Tat transport | phage Ecoli inh
CNC(=O)Cn1ncc2c(C)n(Cc3ccc(C)cc3)c(C)c2c1=O | i | i | i | i | i
CC(C)C[C@@H]1CN=C(N)N1C[C@@H]1CCCN1C[C@@H](C(C)C)N1C[C@@H](Cc2ccccc2)N(CCCC2CCCC2)C1=N | 0.46 | i | i | i | i
Cc1ccccc1Nc1nc(NCc2ccco2)c2ccccc2n1 | 0.49 | i | i | i | i
CC(C=Cc1cccnc1)=CC(=O)O | i | nt | nt | nt | nt
Oc1ccc(CC2CNCCN2CCc2cccc(F)c2)cc1 (stereo unspecified) | i | nt | nt | nt | nt
COc1ccccc1Oc1ccc(NC=CC(=O)C(C)(C)C)cc1 | i | nt | nt | nt | nt
CC(=O)NCc1ccc(C(=O)CCl)cc1 | 0.506 | i | i | i | i
O=C(CN1C(=O)S/C(=C\c2ccc(O)cc2)C1=O)c1ccccc1 | nt | i | i | i | i
COc1ccc(NC(=O)CSc2ccc(-c3ccccn3)nn2)cc1OC | i | i | i | i | i
